# Results from PubChem BioAssay AID1159580 (chemical genetic matrix, 2015).
# Screen size: about 5,500 compounds; about 2,000 (36%) were called active. Roughly 18% stayed inconclusive and do not appear here. This is one part of the list. A number with no mark means an inactive call. Cut-off read from the data, not from the text of the source: active = normalized growth mostly below about 0.91 (no sharp cut-off); inconclusive = no clear call, values can overlap the other calls; inactive = mostly above about 0.92.
# Assay: chemical genetic growth profiling, strain panel (AID 1159580);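 note: tested at 20 µM; growth read once vehicle control cultures reached saturation at 30 °C; 1 = growth at the plate median or of vehicle wells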
# Conditions: growth OD
# [1] = S. cerevisiae deletion strains, locus YDL101C, strain DUN1, stronger effect = lower value
# [2] = S. cerevisiae deletion strains, locus YHR030C, strain SLT2, stronger effect = lower value
# [3] = S. cerevisiae deletion strains, locus YAL013W, strain DEP1, stronger effect = lower value
# [4] = S. cerevisiae deletion strains, locus YBR229C, strain ROT2, stronger effect = lower value
# [5] = S. cerevisiae deletion strains, locus YDL134C, strain PPH21, stronger effect = lower value
# [6] = S. cerevisiae deletion strains, locus YDR150W, strain NUM1, stronger effect = lower value
# [7] = S. cerevisiae deletion strains, locus YEL061C, strain CIN8, stronger effect = lower value
# [8] = S. cerevisiae deletion strains, locus YGR078C, strain PAC10, stronger effect = lower value
# [9] = S. cerevisiae deletion strains, locus YHR087W, strain rtc3, stronger effect = lower value
# [10] = S. cerevisiae deletion strains, locus YJR043C, strain POL32, stronger effect = lower value
# [11] = S. cerevisiae deletion strains, locus YJR075W, strain HOC1, stronger effect = lower value
# [12] = S. cerevisiae deletion strains, locus YKL190W, strain CNB1, stronger effect = lower value
# [13] = S. cerevisiae deletion strains, locus YLR039C, strain RIC1, stronger effect = lower value
# [14] = S. cerevisiae deletion strains, locus YLR058C, strain SHM2 (second series), stronger effect = lower value
# [15] = S. cerevisiae deletion strains, locus YLR085C, strain ARP6, stronger effect = lower value
# [16] = S. cerevisiae deletion strains, locus YLR262C, strain YPT6, stronger effect = lower value
# [17] = S. cerevisiae deletion strains, locus YML094W, strain GIM5, stronger effect = lower value
# [18] = S. cerevisiae deletion strains, locus YMR219W, strain ESC1, stronger effect = lower value
# [19] = S. cerevisiae deletion strains, locus YMR263W, strain SAP30, stronger effect = lower value
# [20] = S. cerevisiae deletion strains, locus YMR307W, strain GAS1, stronger effect = lower value
# [21] = S. cerevisiae deletion strains, locus YNL153C, strain GIM3, stronger effect = lower value
# [22] = S. cerevisiae deletion strains, locus YNL298W, strain CLA4 (second series), stronger effect = lower value
# [23] = S. cerevisiae deletion strains, locus YNL322C, strain KRE1, stronger effect = lower value
# [24] = S. cerevisiae deletion strains, locus YNR030W, strain Alg12, stronger effect = lower value
# [25] = S. cerevisiae deletion strains, locus YPL055C, strain LGE1, stronger effect = lower value
# [26] = S. cerevisiae deletion strains, locus YPL241C, strain CIN2, stronger effect = lower value
# [27] = S. cerevisiae deletion strains, locus YPR135W, strain CTF4, stronger effect = lower value
# [28] = S. cerevisiae deletion strains, locus YNL128W, strain TEP1, stronger effect = lower value
# [29] = S. cerevisiae deletion strains, locus YAL040C, strain CLN3, stronger effect = lower value
# [30] = S. cerevisiae deletion strains, locus YCL061C, strain MRC1 (second series), stronger effect = lower value
# [31] = S. cerevisiae deletion strains, locus YDR363W, strain ESC2, stronger effect = lower value
# [32] = S. cerevisiae deletion strains, locus YER002W, strain NOP16, stronger effect = lower value
# [33] = S. cerevisiae deletion strains, locus YNL175C, strain NOP13, stronger effect = lower value
# [34] = S. cerevisiae deletion strains, locus YNL197C, strain WHI3, stronger effect = lower value
# [35] = S. cerevisiae deletion strains, locus YNL224C, strain SQS1, stronger effect = lower value
# [36] = S. cerevisiae deletion strains, locus YOR083W, strain WHI5 (second series), stronger effect = lower value
smiles,measurement,setting,value
Cc1cc(-c2onc(C)c2C(=O)Sc2ccccc2)no1,normalized growth,"S. cerevisiae deletion strains, locus YAR019C, strain CDC15, stronger effect = lower value",0.941
same,normalized growth,"S. cerevisiae deletion strains, locus YBL105C, strain PKC1, stronger effect = lower value",0.963
same,normalized growth,"S. cerevisiae deletion strains, locus YBR135W, strain CKS1, stronger effect = lower value",0.939
same,normalized growth,"S. cerevisiae deletion strains, locus YBR136W, strain MEC1, stronger effect = lower value",0.961
same,normalized growth,"S. cerevisiae deletion strains, locus YBR160W, strain CDC28, stronger effect = lower value",0.954
same,normalized growth,"S. cerevisiae deletion strains, locus YDL017W, strain CDC7, stronger effect = lower value",0.957
same,normalized growth,"S. cerevisiae deletion strains, locus YDL028C, strain MPS1, stronger effect = lower value",0.958
same,normalized growth,[1],0.959
same,normalized growth,"S. cerevisiae deletion strains, locus YDL108W, strain KIN28, stronger effect = lower value",0.962
same,normalized growth,"S. cerevisiae deletion strains, locus YDL132W, strain cdc53, stronger effect = lower value",0.926
same,normalized growth,"S. cerevisiae deletion strains, locus YDL214C, strain PRR2, stronger effect = lower value",0.826
same,normalized growth,"S. cerevisiae deletion strains, locus YDR052C, strain DBF4, stronger effect = lower value",0.971
same,normalized growth,"S. cerevisiae deletion strains, locus YDR054C, strain cdc34, stronger effect = lower value",0.918
same,normalized growth,"S. cerevisiae deletion strains, locus YDR226W, strain ADK1, stronger effect = lower value",0.954
same,normalized growth,"S. cerevisiae deletion strains, locus YDR477W, strain SNF1, stronger effect = lower value",0.811
same,normalized growth,"S. cerevisiae deletion strains, locus YER123W, strain YCK3, stronger effect = lower value",0.736
same,normalized growth,"S. cerevisiae deletion strains, locus YER133W, strain GLC7, stronger effect = lower value",0.823
same,normalized growth,"S. cerevisiae deletion strains, locus YFL009W, strain cdc4, stronger effect = lower value",0.921
same,normalized growth,"S. cerevisiae deletion strains, locus YFL029C, strain CAK1, stronger effect = lower value",0.921
same,normalized growth,"S. cerevisiae deletion strains, locus YFR003C, strain YPI1, stronger effect = lower value",0.958
same,normalized growth,"S. cerevisiae deletion strains, locus YFR019W, strain FAB1, stronger effect = lower value",0.909
same,normalized growth,"S. cerevisiae deletion strains, locus YFR028C, strain CDC14, stronger effect = lower value",0.96
same,normalized growth,"S. cerevisiae deletion strains, locus YGR040W, strain KSS1, stronger effect = lower value",0.852
same,normalized growth,"S. cerevisiae deletion strains, locus YGR052W, strain FMP48, stronger effect = lower value",0.81
same,normalized growth,"S. cerevisiae deletion strains, locus YGR092W, strain DBF2, stronger effect = lower value",0.705
same,normalized growth,[2],0.743 (active)
same,normalized growth,"S. cerevisiae deletion strains, locus YHR079C, strain IRE1, stronger effect = lower value",0.704
same,normalized growth,"S. cerevisiae deletion strains, locus YHR082C, strain KSP1, stronger effect = lower value",0.901
same,normalized growth,"S. cerevisiae deletion strains, locus YHR205W, strain SCH9, stronger effect = lower value",0.657
same,normalized growth,"S. cerevisiae deletion strains, locus YIL147C, strain SLN1, stronger effect = lower value",0.958
same,normalized growth,"S. cerevisiae deletion strains, locus YJL095W, strain BCK1, stronger effect = lower value",0.704
same,normalized growth,"S. cerevisiae deletion strains, locus YJL128C, strain PBS2, stronger effect = lower value",0.888
same,normalized growth,"S. cerevisiae deletion strains, locus YJL157C, strain FAR1, stronger effect = lower value",0.819
same,normalized growth,"S. cerevisiae deletion strains, locus YJR016C, strain ILV3, stronger effect = lower value",0.944
same,normalized growth,"S. cerevisiae deletion strains, locus YJR066W, strain TOR1 (second series), stronger effect = lower value",0.708
same,normalized growth,"S. cerevisiae deletion strains, locus YJR066W, strain TOR1, stronger effect = lower value",0.892
same,normalized growth,"S. cerevisiae deletion strains, locus YKL048C, strain ELM1, stronger effect = lower value",0.942
same,normalized growth,"S. cerevisiae deletion strains, locus YKL067W, strain YNK1, stronger effect = lower value",0.824
same,normalized growth,"S. cerevisiae deletion strains, locus YKL101W, strain HSL1, stronger effect = lower value",0.881
same,normalized growth,"S. cerevisiae deletion strains, locus YKL193C, strain SDS22, stronger effect = lower value",0.942
same,normalized growth,"S. cerevisiae deletion strains, locus YKL203C, strain TOR2, stronger effect = lower value",0.885
same,normalized growth,"S. cerevisiae deletion strains, locus YLR113W, strain HOG1, stronger effect = lower value",0.453 (active)
same,normalized growth,"S. cerevisiae deletion strains, locus YLR133W, strain CKI1, stronger effect = lower value",0.867
same,normalized growth,"S. cerevisiae deletion strains, locus YLR403W, strain SFP1, stronger effect = lower value",0.794
same,normalized growth,"S. cerevisiae deletion strains, locus YML070W, strain DAK1, stronger effect = lower value",0.829
same,normalized growth,"S. cerevisiae deletion strains, locus YMR001C, strain CDC5, stronger effect = lower value",0.935
same,normalized growth,"S. cerevisiae deletion strains, locus YMR205C, strain PFK2 (second series), stronger effect = lower value",0.87
same,normalized growth,"S. cerevisiae deletion strains, locus YMR277W, strain FCP1, stronger effect = lower value",0.925
same,normalized growth,"S. cerevisiae deletion strains, locus YNL006W, strain LST8, stronger effect = lower value",0.962
same,normalized growth,"S. cerevisiae deletion strains, locus YNL020C, strain ARK1, stronger effect = lower value",0.846
same,normalized growth,"S. cerevisiae deletion strains, locus YNL161W, strain CBK1, stronger effect = lower value",0.947
same,normalized growth,"S. cerevisiae deletion strains, locus YNL183C, strain NPR1, stronger effect = lower value",0.68
same,normalized growth,"S. cerevisiae deletion strains, locus YNL207W, strain RIO2, stronger effect = lower value",0.947
same,normalized growth,"S. cerevisiae deletion strains, locus YNL222W, strain SSU72, stronger effect = lower value",0.943
same,normalized growth,"S. cerevisiae deletion strains, locus YNL307C, strain MCK1 (second series), stronger effect = lower value",0.802
same,normalized growth,"S. cerevisiae deletion strains, locus YOL078W, strain AVO1, stronger effect = lower value",0.918
same,normalized growth,"S. cerevisiae deletion strains, locus YOL136C, strain PFK27, stronger effect = lower value",0.843
same,normalized growth,"S. cerevisiae deletion strains, locus YOR061W, strain CKA2, stronger effect = lower value",0.859
same,normalized growth,"S. cerevisiae deletion strains, locus YOR119C, strain RIO1, stronger effect = lower value",0.836
same,normalized growth,"S. cerevisiae deletion strains, locus YOR231W, strain MKK1, stronger effect = lower value",0.75
same,normalized growth,"S. cerevisiae deletion strains, locus YOR329C, strain SCD5, stronger effect = lower value",0.95
same,normalized growth,"S. cerevisiae deletion strains, locus YPL031C, strain PHO85, stronger effect = lower value",0.783
same,normalized growth,"S. cerevisiae deletion strains, locus YPL153C, strain RAD53, stronger effect = lower value",0.756
same,normalized growth,"S. cerevisiae deletion strains, locus YPL204W, strain HRR25, stronger effect = lower value",0.805
same,normalized growth,"S. cerevisiae deletion strains, locus YPL209C, strain IPL1, stronger effect = lower value",0.944
same,normalized growth,"S. cerevisiae deletion strains, locus YPL256C, strain CLN2, stronger effect = lower value",0.695 (active)
same,normalized growth,"S. cerevisiae deletion strains, locus YPR025C, strain CCL1, stronger effect = lower value",0.956
same,normalized growth,"S. cerevisiae deletion strains, locus YPR106W, strain ISR1, stronger effect = lower value",0.973
same,normalized growth,"S. cerevisiae deletion strains, locus YPR111W, strain DBF20, stronger effect = lower value",0.97
same,normalized growth,"S. cerevisiae deletion strains, strain NNK1, stronger effect = lower value",0.953
same,normalized growth,"S. cerevisiae deletion strains, strain TSCII, stronger effect = lower value",0.93
CSc1cc(C(F)(F)F)cc(SC)c1SC,normalized growth,[3],0.993
same,normalized growth,[4],0.975
same,normalized growth,[1],0.992
same,normalized growth,[5],0.909 (active)
same,normalized growth,[6],1.01
same,normalized growth,[7],0.987
same,normalized growth,[8],0.981
same,normalized growth,[2],0.678 (active)
same,normalized growth,[9],0.953
same,normalized growth,"S. cerevisiae deletion strains, locus YJL187C, strain SWE1, stronger effect = lower value",0.986
same,normalized growth,[10],0.988
same,normalized growth,[11],0.945
same,normalized growth,[12],0.967
same,normalized growth,[13],0.785 (active)
same,normalized growth,[14],0.974
same,normalized growth,[15],0.958
same,normalized growth,[16],0.809 (active)
same,normalized growth,[17],1.01
same,normalized growth,[18],0.978
same,normalized growth,[19],0.997
same,normalized growth,[20],0.373 (active)
same,normalized growth,[21],1
same,normalized growth,[22],0.975
same,normalized growth,[23],0.969
same,normalized growth,[24],0.974
same,normalized growth,[25],0.866
same,normalized growth,[26],0.986
same,normalized growth,[27],0.909
same,normalized growth,"S. cerevisiae strains, strain wild type, stronger effect = lower value",0.925
O=C(NC1CCCCC1)N1CCN(c2ncccc2C(F)(F)F)CC1,normalized growth,[3],1.01
same,normalized growth,[4],0.994
same,normalized growth,"S. cerevisiae deletion strains, locus YCL061C, strain MRC1, stronger effect = lower value",0.984
same,normalized growth,[1],0.998
same,normalized growth,[5],0.982
same,normalized growth,[6],0.978
same,normalized growth,[7],0.998
same,normalized growth,[8],1
same,normalized growth,[2],0.994
same,normalized growth,[9],1.01
same,normalized growth,[10],0.979
same,normalized growth,[11],0.99
same,normalized growth,[12],0.989
same,normalized growth,[13],1.01
same,normalized growth,[14],0.987
same,normalized growth,[15],0.996
same,normalized growth,[16],0.993
same,normalized growth,[17],1.01
same,normalized growth,[18],0.991
same,normalized growth,[19],0.988
same,normalized growth,[20],0.851
same,normalized growth,[28],0.986
same,normalized growth,[21],0.988
same,normalized growth,[22],0.986
same,normalized growth,[23],1
same,normalized growth,[24],1
same,normalized growth,"S. cerevisiae deletion strains, locus YOL006C, strain TOP1, stronger effect = lower value",0.966
same,normalized growth,[25],1.01
same,normalized growth,[26],0.985
same,normalized growth,[27],1.01
COc1ccccc1N1CCN(CCN(C(=O)C2CCCCC2)c2ccccn2)CC1,normalized growth,[29],0.99
same,normalized growth,[30],1.01
same,normalized growth,[31],1.01
same,normalized growth,[32],1.01
same,normalized growth,[11],1.01
same,normalized growth,[19],0.997
same,normalized growth,[20],0.993
same,normalized growth,[28],1.01
same,normalized growth,[21],1.01
same,normalized growth,[33],0.999
same,normalized growth,[34],1
same,normalized growth,[35],1
same,normalized growth,[36],1.05
same,normalized growth,[26],1.01
COc1ccccc1N1CCN(CCCCN2C(=O)c3ccccc3C2=O)CC1,normalized growth,[3],1
same,normalized growth,[29],0.99
same,normalized growth,[30],0.995
same,normalized growth,[31],0.963
same,normalized growth,[32],1.01
same,normalized growth,[8],0.985
same,normalized growth,"S. cerevisiae deletion strains, locus YGR229C, strain SMI1, stronger effect = lower value",1.02
same,normalized growth,[11],0.993
same,normalized growth,[19],1
same,normalized growth,[21],0.99
same,normalized growth,[33],0.979
same,normalized growth,[34],0.981
same,normalized growth,[35],1
same,normalized growth,[36],0.985
same,normalized growth,[25],0.971
same,normalized growth,[26],1
